Assay [1] concerns PRMT1 (protein arginine N-methyltransferase 1). Put plainly: PRMT1 binders on small-molecule microarrays, primary screen, biochemical, small-molecule microarray, 635 nm fluorescence (AID 1088).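 Note: binding of Prmt1 protein to compounds spotted on small-molecule microarray slides.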 As to conditions: small-molecule microarray binding, higher = more signal.
Assay [2] is described as follows: yeast growth modulation, basal conditions, primary screen, YJM789 clinical isolate, OD600, 24 h (AID 1089).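 Note: growth of clinical yeast isolate S. cerevisiae YJM 789 seeded 1000 cells per well; test concentration not given here.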 To be noted: S. cerevisiae YJM789 growth, higher = more signal, called active from +8 up or from −8 down.
Assay [3] in a line: fission yeast growth modulation, primary screen, strain 972, OD600, 24 h, no modulator (AID 1090).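 Note: basal condition with compound alone and no growth modifier present; test concentration not given here.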 As to conditions: S. pombe 972 growth, higher = more signal, called active from +8 up or from −8 down.
Assay [4] can be described thus: S. cerevisiae growth modulation with rapamycin, primary screen, strain BY4716, OD600, 96 h (AID 1091). Note: test concentration not given here. To be noted: higher = more signal, called active from +8 up or from −8 down.
In assay [5] the target is Torsin-1A-interacting protein 2 (Homo sapiens) (UniProt Q8NFQ8). Put plainly: LULL1 binders on small-molecule microarray, primary screen, cell lysate, human LULL1 lysate, 635/667 nm fluorescence (AID 1092).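 Note: probe is lysate of COS7 cells overexpressing human LULL1; score merges per-feature 667 nm fluorescence with signal-to-noise.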 To be noted: hLULL1 lysate binding, 635 nm fluorescence, higher = more signal.
Sequence of Torsin-1A-interacting protein 2 (Homo sapiens) (Q8NFQ8 whole entry, looked up): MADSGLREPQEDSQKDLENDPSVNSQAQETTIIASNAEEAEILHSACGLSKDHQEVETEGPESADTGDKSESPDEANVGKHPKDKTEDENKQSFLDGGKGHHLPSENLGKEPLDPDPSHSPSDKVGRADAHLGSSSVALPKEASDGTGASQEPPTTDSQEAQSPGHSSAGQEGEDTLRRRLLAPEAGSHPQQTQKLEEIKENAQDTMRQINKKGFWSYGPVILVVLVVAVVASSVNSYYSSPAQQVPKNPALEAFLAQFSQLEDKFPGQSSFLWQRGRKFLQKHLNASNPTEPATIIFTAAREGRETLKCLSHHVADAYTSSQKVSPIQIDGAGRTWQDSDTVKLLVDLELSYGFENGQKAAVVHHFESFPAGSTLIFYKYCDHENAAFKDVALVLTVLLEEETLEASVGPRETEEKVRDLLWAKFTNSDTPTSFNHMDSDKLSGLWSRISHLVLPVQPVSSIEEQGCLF
A short description of assay [6]: E. coli growth modulation, two-sided OD650, primary screen, E. coli filamentation project, strain DRC41, 24 h (AID 1093).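 Note: MC1000 strain lacking acrAB efflux and sulA so SOS filamentation is blocked; test concentration not given here.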 As to conditions: OD650, 24 h, higher = more signal, called active from +8 up or from −8 down.
Assay [7] in a line: small-molecule microarray binders of probe aLefty2, primary screen, biochemical, biotinylated probe, 635/667 nm fluorescence (AID 1094).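 Note: score merges spot fluorescence near 667 nm with spot signal-to-noise ratio.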 To be noted: higher = more signal.
Assay [8] concerns Noggin (protein binding on small-molecule microarray). The assay is described as follows: Noggin binders on small-molecule microarray, primary screen, biochemical, 635/667 nm fluorescence (AID 1095).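 Note: score merges 667 nm feature fluorescence with signal to noise over triplicate slides.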 To be noted: 635 nm fluorescence, higher = more signal.
Assay [9] addresses Neurogenic locus notch homolog protein 3 (Homo sapiens) (UniProt Q9UM47). The assay is described as follows: NOTCH3 binders on small-molecule microarray, primary screen, biochemical, 635/667 nm fluorescence (AID 1096). To be noted: NOTCH3 binding, 635 nm fluorescence, higher = more signal.
Assay [10] is described as follows: small-molecule microarray binders of probe aEGFR, primary screen, biochemical, biotinylated probe, 635/667 nm fluorescence (AID 1097).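 Note: probe is a biotinylated anti-EGFR antibody binding compounds printed on slides; score combines fluorescence near 667 nm and signal to noise of each spot.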 To be noted: higher = more signal.

Calls of active or inactive are those of the source.

Sequence of Neurogenic locus notch homolog protein 3 (Homo sapiens) (Q9UM47 whole entry, looked up): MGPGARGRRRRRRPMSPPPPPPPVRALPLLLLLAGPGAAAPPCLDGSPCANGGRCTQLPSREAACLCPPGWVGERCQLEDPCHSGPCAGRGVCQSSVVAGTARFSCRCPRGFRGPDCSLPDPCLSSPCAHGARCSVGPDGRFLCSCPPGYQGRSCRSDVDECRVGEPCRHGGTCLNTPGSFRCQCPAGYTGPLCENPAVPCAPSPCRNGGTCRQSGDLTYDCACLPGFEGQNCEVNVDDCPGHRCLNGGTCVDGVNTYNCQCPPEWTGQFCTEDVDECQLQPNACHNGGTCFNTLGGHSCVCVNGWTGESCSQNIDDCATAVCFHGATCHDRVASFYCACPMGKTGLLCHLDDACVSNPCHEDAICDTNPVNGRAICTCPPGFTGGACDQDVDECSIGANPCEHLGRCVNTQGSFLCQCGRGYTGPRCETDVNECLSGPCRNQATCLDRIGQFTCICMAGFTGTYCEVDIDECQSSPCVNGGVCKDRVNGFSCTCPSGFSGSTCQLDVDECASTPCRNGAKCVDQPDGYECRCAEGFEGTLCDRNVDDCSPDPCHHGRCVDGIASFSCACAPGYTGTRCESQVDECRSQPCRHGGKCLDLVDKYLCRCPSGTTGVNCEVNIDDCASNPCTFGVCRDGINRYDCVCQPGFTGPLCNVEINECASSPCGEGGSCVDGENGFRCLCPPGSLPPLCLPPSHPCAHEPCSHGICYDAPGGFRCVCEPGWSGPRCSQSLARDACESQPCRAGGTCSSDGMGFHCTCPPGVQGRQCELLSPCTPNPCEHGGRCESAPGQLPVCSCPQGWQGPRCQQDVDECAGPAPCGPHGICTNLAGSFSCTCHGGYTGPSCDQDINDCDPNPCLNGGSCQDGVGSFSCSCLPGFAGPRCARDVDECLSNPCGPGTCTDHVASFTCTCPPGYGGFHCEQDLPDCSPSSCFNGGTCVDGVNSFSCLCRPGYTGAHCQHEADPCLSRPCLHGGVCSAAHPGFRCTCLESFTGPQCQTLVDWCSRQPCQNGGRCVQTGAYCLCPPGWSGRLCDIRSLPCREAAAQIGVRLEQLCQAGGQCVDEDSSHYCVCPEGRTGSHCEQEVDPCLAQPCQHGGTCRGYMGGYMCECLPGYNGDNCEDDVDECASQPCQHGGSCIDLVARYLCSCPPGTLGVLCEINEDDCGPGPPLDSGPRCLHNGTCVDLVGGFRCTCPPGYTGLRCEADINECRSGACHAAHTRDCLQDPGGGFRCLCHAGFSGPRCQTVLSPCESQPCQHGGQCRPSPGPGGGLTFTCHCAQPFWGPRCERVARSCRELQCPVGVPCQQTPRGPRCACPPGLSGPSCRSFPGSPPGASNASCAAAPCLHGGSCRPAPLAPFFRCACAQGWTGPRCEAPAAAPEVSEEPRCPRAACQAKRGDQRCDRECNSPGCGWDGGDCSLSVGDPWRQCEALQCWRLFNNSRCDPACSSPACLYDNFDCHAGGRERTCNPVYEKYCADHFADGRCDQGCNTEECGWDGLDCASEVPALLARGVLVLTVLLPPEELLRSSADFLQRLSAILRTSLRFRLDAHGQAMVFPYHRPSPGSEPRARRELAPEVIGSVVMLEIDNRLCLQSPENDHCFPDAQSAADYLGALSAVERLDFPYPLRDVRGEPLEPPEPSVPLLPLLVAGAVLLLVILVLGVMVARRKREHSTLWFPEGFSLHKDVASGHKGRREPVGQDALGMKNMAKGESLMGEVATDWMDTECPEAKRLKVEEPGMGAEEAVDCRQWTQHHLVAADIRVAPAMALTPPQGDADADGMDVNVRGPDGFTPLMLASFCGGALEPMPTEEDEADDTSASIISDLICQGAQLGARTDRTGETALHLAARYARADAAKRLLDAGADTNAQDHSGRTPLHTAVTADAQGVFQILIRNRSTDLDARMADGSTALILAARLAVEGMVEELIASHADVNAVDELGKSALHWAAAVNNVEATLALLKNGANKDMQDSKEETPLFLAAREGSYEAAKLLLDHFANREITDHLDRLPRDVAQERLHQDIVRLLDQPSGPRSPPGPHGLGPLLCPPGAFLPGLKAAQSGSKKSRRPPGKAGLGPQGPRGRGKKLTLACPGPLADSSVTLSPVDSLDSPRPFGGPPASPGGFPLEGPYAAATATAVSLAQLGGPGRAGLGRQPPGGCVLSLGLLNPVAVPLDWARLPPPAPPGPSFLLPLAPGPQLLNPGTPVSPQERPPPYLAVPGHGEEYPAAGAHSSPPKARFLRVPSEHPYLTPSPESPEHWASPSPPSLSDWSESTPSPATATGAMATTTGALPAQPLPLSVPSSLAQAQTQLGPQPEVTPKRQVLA

`CCCCC(=C=CC[C@H](O)c1ccccc1OCCO)CCO`: the composite z-score in assay [1] is 0.95; in assay [5], 1.04; in [7], -0.19; in assay [8], -0.0419; in assay [9], -0.102; in [10], -0.0664. Besides, the z-score in assay [2] was 0.149 (inactive); in assay [3] it was -0.211 (inactive); in [4], -0.34 (inactive); in [6] it was 0.288 (inactive).

Consider `C=C[C@@H](CO)NS(=O)(=O)c1ccc(Br)cc1`, for which the composite z-score is -0.635 in assay [1]; -0.361 in [5]; -0.24 in assay [7]; -0.275 in assay [8]; -1.85 in [9]; -0.164 in assay [10]. The z-score was -3.08 (inactive) in assay [2], -3.63 (inactive) in assay [3], -1.27 (inactive) in assay [4] and 3.54 (inactive) in assay [6].

In the case of `COC(=O)[C@@]1(Cc2ccccc2)[C@H]2c3cc(C(=O)N(C)C)n(Cc4nc5ccccc5[nH]4)c3C[C@H]2CN1C(=O)c1ccccc1`, the composite z-score in assay [1] is 0.964; in assay [5], 3.5; in assay [7], 0.718; in assay [8], -0.307; in [9] it was 1.06; in assay [10], 0.135. In addition, the z-score in [2] is -0.895 (inactive); in [3], 0.338 (inactive); in assay [4], -0.678 (inactive); in [6], 0.914 (inactive).

Regarding `COc1ccc(-c2cc3c(c(CCc4ccccc4)n2)[Si](C(C)C)(C(C)C)O[C@H]3c2ccccc2)cn1`, the composite z-score was 0.469 in assay [1]; -0.0354 in [5]; -0.213 in assay [7]; 0.75 in [8]; 0.439 in assay [9]; -0.0749 in [10]. For the same compound, the z-score is 0.646 (inactive) in assay [2], -0.0525 (inactive) in [3], 1.23 (inactive) in [4] and -1.12 (inactive) in assay [6].

Regarding `C=CC[C@H](O)c1ccc(O)c2ccccc12`, the composite z-score in assay [1] is 1.56; in [5], 1.71; in assay [7], 0.0277; in assay [8] it was 1.07; in [9] it was 1.07; in assay [10], -0.0151. Also, the z-score in [2] was -7.13 (inactive); in assay [3], -17.9 (active); in assay [4], 8.59 (active); in assay [6] it was 1.49 (inactive).

These data come from PubChem BioAssay.
